Compound activity as filed in PubChem BioAssay.
DAX1 inh-1: NR0B1 (DAX1) inhibition; inhibition, % at 6.75 µM; HEK293 Gal4-DAX1 luciferase reporter, luminescence; actives 0.99% (n = 340,000);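 active means inhibition above the mean over all tested compounds plus 3 SD, cut at about 4.2% in these data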;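 further: 0% = DAX1-transfected cells with DMSO and 100% = empty-vector control cells with DMSO; inhibition shows as a rise in luminescence from relieved DAX1 repression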
Target sequence (P51843 207-470 limits assumed): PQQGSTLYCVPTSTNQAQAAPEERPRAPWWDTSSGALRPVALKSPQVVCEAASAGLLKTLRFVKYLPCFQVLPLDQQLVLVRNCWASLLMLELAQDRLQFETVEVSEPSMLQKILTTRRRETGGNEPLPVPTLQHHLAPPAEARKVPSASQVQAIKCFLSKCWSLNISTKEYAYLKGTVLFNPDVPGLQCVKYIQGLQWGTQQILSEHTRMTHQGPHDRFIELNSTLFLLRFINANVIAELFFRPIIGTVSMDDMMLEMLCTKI
DAX1 inh-2: blocks DAX1 repression of SF-1 activated StAR promoter | inhibition, % at 6.8 µM | HEK293T StAR-luciferase reporter, SF-1/DAX-1 repression relief | AID 652010 | actives 1.1% (n = 370,000);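 active means inhibition above the mean over all tested compounds plus 3 SD, cut at about 3.6% in these data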;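 further: 0% = DAX-1 cells with DMSO and 100% = cells lacking DAX-1 with DMSO; higher inhibition means more luminescence from relief of DAX-1 repression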
SMARCA2 activ: activators of SMARCA2 function; MG213 cells, MMTV-luciferase reporter, dexamethasone, overnight; activation, % at 9.1 µM; actives 1% (n = 370,000); AID 652017; in the data active means activation above about 7.8%;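 further: 0% = vehicle wells and 100% = reference activator wells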
hcDAF-12 act: H. contortus DAF-12 activation, primary screen; AID 652067; HEK293 hcDAF-12 lit1-tk-luc reporter, luminescence; 0% DMSO, 100% Δ7-dafachronic acid; actives 1.4% (n = 370,000); activation, % at 6.8 µM;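 active means activation above the mean of all tested compounds plus 3 SD, cut at about 5.5% in these data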;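 further: 100% = response to 3 µM Δ7-dafachronic acid high control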
hgDAF-12 ag: hgDAF-12 agonism, primary luciferase screen. actives 1.8% (n = 370,000). AID 687014. activation, % at 6.8 µM. HEK293 GAL4-hgDAF12 UAS-luciferase reporter, agonist luminescence; normalized to butyrate control;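 active means activation above a cutoff set at the mean of all screened compounds plus 3 SD, cut at about 10% in these data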;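 further: 0% = DMSO wells and 100% = sodium butyrate wells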
ssDAF12 agonist: S. stercoralis DAF-12 activation, primary screen; HEK293 ssDAF-12/GRIP1 lit1-tk-luc reporter, luminescence; % of 3 µM dafachronic acid response; activation, % at 6.8 µM; actives 1% (n = 370,000);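 active means activation above the mean over all tested compounds plus 3 SD, cut at about 0.9% in these data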;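 further: 0% = DMSO-only wells and 100% = 3 µM delta7-dafachronic acid wells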
SMARCA2 conf: confirmation of SMARCA2 (BRM) function activators; shares compounds with SMARCA2 activ; MG213 cells, MMTV-luciferase with dexamethasone, luminescence, overnight; MG213 cells expressing E1A, Rb sequestered; DMSO wells 0%, reference activator 100%; activation, % at 9.1 µM; actives 30% (n = 3,500); AID 652260;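 active means activation above its plate's cutoff, the mean activation of tested wells plus 3 SD, cut at about 7.9% in these data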
GAL4-VP16 Luc: GAL4-VP16 reporter activation counter-screen. shares compounds with SMARCA2 activ. HEK293 GAL4-VP16 pG5luc reporter, luciferase luminescence; scaled: DMSO wells 0%, SAHA wells 100%. activation, % at 9.1 µM. actives 41% (n = 3,500). AID 686939;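 active means activation above the solvent-only control well mean plus 3 SD, averaged across control plates, cut at about 5.2% in these data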
LXRb hcDAF ctr: LXR-beta agonism as hcDAF-12 counter-screen; HEK293 Gal4-LXR tk-luc reporter, luminescence, 24 h; normalized: DMSO 0%, positive control 100%; shares compounds with hcDAF-12 act; AID 743027; activation, % at 6.8 µM; 3,400 tested, under 10 active;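 active means mean percent activation of the reporter above a cutoff set as the average over tested compounds plus their standard deviation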
Target sequence (P55055 whole entry, looked up, the tested form may be a part): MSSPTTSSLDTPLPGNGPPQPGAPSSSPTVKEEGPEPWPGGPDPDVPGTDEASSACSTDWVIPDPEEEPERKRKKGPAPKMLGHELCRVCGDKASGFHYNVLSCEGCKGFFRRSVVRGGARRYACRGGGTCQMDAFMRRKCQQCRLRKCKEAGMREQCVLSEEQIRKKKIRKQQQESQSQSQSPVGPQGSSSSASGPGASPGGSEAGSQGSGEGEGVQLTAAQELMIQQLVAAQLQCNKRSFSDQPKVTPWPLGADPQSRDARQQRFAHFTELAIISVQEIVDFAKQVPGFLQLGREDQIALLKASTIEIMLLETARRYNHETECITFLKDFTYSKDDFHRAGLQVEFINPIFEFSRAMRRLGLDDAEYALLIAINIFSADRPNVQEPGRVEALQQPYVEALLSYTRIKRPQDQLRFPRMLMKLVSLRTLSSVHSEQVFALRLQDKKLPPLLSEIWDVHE
hcDAF12 ag: hcDAF-12 agonism, confirmation assay; shares compounds with hcDAF-12 act; HEK293 hcDAF-12 lit1-tk-luc reporter, luminescence; % of Δ7-dafachronic acid response; activation, % at 6.8 µM; actives 61% (n = 3,400); AID 743032;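 active means mean activation across triplicate tests above the threshold derived from the earlier primary screen, cut at about 5.5% in these data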;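 further: 0% = DMSO only wells and 100% = 3 µM Δ7-dafachronic acid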
hgDAF12 conf: hgDAF-12 agonism, confirmation assay; AID 743050; activation, % at 6.8 µM; HEK293 GAL4-hgDAF12 luciferase reporter, agonist mode; percent of butyrate response; actives 80% (n = 3,300); shares compounds with hgDAF-12 ag;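 active means mean activation over triplicate wells above the hit cutoff derived from the earlier primary screen, cut at about 11% in these data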;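 further: 0% = DMSO low control and 100% = 2 mM sodium butyrate high control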
LXRb DAF12 ctr: counter-screen for DAF-12 agonists: agonists of human LXR-beta | 3,300 tested, under 10 active | shares compounds with hgDAF-12 ag | HEK293 Gal4-LXR luciferase reporter, 24 h | AID 743051 | activation, % at 6.8 µM;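 active means mean activation of the triplicate above a set limit carried over from the primary screen, none filed active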
The depositor's hits bear a star. A selection: hits, their analogues and other compounds. The true share with any hit is near 4.8%.

What do the screens show for `CCC(=O)Nc1cc2c(cc1Cl)-c1ccccc1C2`?
DAX1 inh-1: 1; DAX1 inh-2: 3; SMARCA2 activ: 9.5*; hcDAF-12 act: 5.8*; hgDAF-12 ag: 18*; ssDAF12 agonist: 0; SMARCA2 conf: 3; GAL4-VP16 Luc: 5; hgDAF12 conf: 17*; LXRb DAF12 ctr: 0

What do the screens show for `CCN1CCN(c2ccc(Cl)cc2NC(=O)c2ccc(-n3nc(C)cc3C)cc2)CC1`?
DAX1 inh-1: 1; DAX1 inh-2: -1; SMARCA2 activ: -2; hcDAF-12 act: 1; hgDAF-12 ag: -1; ssDAF12 agonist: -1

Results for N/C(=N\OC(=O)c1cccc2ccccc12)c1ccccn1 ?
DAX1 inh-1: 1; DAX1 inh-2: 2; SMARCA2 activ: 11*; hcDAF-12 act: 15*; hgDAF-12 ag: 14*; ssDAF12 agonist: 3.5*; SMARCA2 conf: 11*; GAL4-VP16 Luc: 10*; LXRb hcDAF ctr: 1; hcDAF12 ag: 14*; hgDAF12 conf: 11*; LXRb DAF12 ctr: 1

What do the screens show for `CN(C)S(=O)(=O)c1ccc(C(=O)OC2CCOC2=O)cc1` (stereo not given)?
DAX1 inh-1: -1; DAX1 inh-2: 0; SMARCA2 activ: -1; hcDAF-12 act: 0; hgDAF-12 ag: 0; ssDAF12 agonist: -1

How did CN1CCc2c(c3ccccc3n2Cc2ccccc2)C1 do in these assays?
DAX1 inh-1: 0; DAX1 inh-2: 1; SMARCA2 activ: -2; hcDAF-12 act: 2; hgDAF-12 ag: 2; ssDAF12 agonist: -1; SMARCA2 conf: -2; GAL4-VP16 Luc: 2

How did CCc1ccc(C2CC(c3ccco3)=NN2S(C)(=O)=O)cc1 (stereo not given) do in these assays?
DAX1 inh-1: 2; DAX1 inh-2: 3; SMARCA2 activ: 7; hcDAF-12 act: 9.2*; hgDAF-12 ag: 18*; ssDAF12 agonist: 1.3*; LXRb hcDAF ctr: 1; hcDAF12 ag: 8.9*; hgDAF12 conf: 18*; LXRb DAF12 ctr: 1

How did CC(C)(C)CC(=O)O/N=C(\N)c1ccccn1 do in these assays?
DAX1 inh-1: 0; DAX1 inh-2: 3; SMARCA2 activ: 11*; hcDAF-12 act: 6.3*; hgDAF-12 ag: 14*; ssDAF12 agonist: 0; SMARCA2 conf: 8.8*; GAL4-VP16 Luc: 2; hgDAF12 conf: 13*; LXRb DAF12 ctr: 1

How did C/C=C(/C)C(=O)Nc1cccc(C2=NOC3(C2)C[C@@H](C(N)=O)N(C(=O)CCCCC)C3)c1 (stereo not given in full) do in these assays?
DAX1 inh-1: 0; DAX1 inh-2: 0; SMARCA2 activ: 0; hcDAF-12 act: -2; hgDAF-12 ag: -1; ssDAF12 agonist: -1

How did CCOC(=O)c1c(C)[nH]c(C(=O)COC(=O)c2ccncc2)c1C do in these assays?
DAX1 inh-1: 0; DAX1 inh-2: 0; SMARCA2 activ: 2; hcDAF-12 act: -3; hgDAF-12 ag: -3; ssDAF12 agonist: -1

How did Cc1ccc(NC(=O)c2cc3nc(C)cc(C)n3n2)cc1 do in these assays?
DAX1 inh-1: 0; DAX1 inh-2: 4.3*; SMARCA2 activ: 9.4*; hcDAF-12 act: 8.5*; hgDAF-12 ag: 16*; ssDAF12 agonist: 1; SMARCA2 conf: 10*; GAL4-VP16 Luc: 7.9*; LXRb hcDAF ctr: 1; hcDAF12 ag: 5; hgDAF12 conf: 17*; LXRb DAF12 ctr: 1

What do the screens show for `Cc1ccccc1OCc1nc2ccccc2[nH]1`?
DAX1 inh-1: 2; DAX1 inh-2: 4; SMARCA2 activ: 8.9*; hcDAF-12 act: 2; hgDAF-12 ag: 19*; ssDAF12 agonist: 0; SMARCA2 conf: 2; GAL4-VP16 Luc: 14*; hgDAF12 conf: 17*; LXRb DAF12 ctr: 1

How did O=C(Oc1ccc(/C=N/NC(=O)c2ccccn2)cc1)c1ccc(Br)cc1 do in these assays?
DAX1 inh-1: 2; DAX1 inh-2: 1; SMARCA2 activ: 2; hcDAF-12 act: -1; hgDAF-12 ag: 3; ssDAF12 agonist: -1

Results for O=C(N/N=C\c1ccccn1)c1ccccc1O ?
DAX1 inh-1: 1; DAX1 inh-2: 0; SMARCA2 activ: 13*; hcDAF-12 act: 0; hgDAF-12 ag: 15*; ssDAF12 agonist: 0; SMARCA2 conf: -10; GAL4-VP16 Luc: 11*; hgDAF12 conf: 3; LXRb DAF12 ctr: 0

How did c1ccc2oc(-c3ccc4nc[nH]c4c3)nc2c1 do in these assays?
DAX1 inh-1: 2; DAX1 inh-2: 3.8*; SMARCA2 activ: 9.6*; hcDAF-12 act: 4; hgDAF-12 ag: 19*; ssDAF12 agonist: 0; SMARCA2 conf: 10*; GAL4-VP16 Luc: 14*; hgDAF12 conf: 18*; LXRb DAF12 ctr: 1

What do the screens show for `O=C(NCCCn1ccnc1)c1cc2ccccc2oc1=O`?
DAX1 inh-1: 1; DAX1 inh-2: 1; SMARCA2 activ: 1; hcDAF-12 act: 2; hgDAF-12 ag: 0; ssDAF12 agonist: -1

Results for N/C(=N\OC(=O)c1cccs1)c1ccccc1 ?
DAX1 inh-1: 2; DAX1 inh-2: 1; SMARCA2 activ: 18*; hcDAF-12 act: 7.4*; hgDAF-12 ag: 16*; ssDAF12 agonist: 2.3*; SMARCA2 conf: 12*; GAL4-VP16 Luc: 6.8*; LXRb hcDAF ctr: 1; hcDAF12 ag: 3; hgDAF12 conf: 15*; LXRb DAF12 ctr: 1
